Test results taken from the supplement of paper PMC8183993.
Where a name gives a salt, the structure may show the parent alone. ± gives the standard deviation of the averaged measurements. Whole data set: some 3,100 compounds, median “mean cytoplasmic OPP incorporation (global translation) relative to DMSO” near 100, cut for the lowest 2% near 56. Shown is part of a subset that was picked to be rich in the lowest values.

Test system: U2OS
Experiment: mean cytoplasmic OPP incorporation (global translation) relative to DMSO (% of DMSO); higher = more protein synthesis
Settings: 10 µM; 24 h
Description: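 Primary image-based screen in U2OS cells: compounds at 10 uM for 24 h, then a 1 h o-propargyl-puromycin (OPP) pulse, click labelling, and high-throughput microscopy. Mean cytoplasmic OPP intensity and nuclei count were normalised to DMSO wells within each plate (DMSO = 100) and averaged over triplicate plates.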

| Compound | mean cytoplasmic OPP incorporation |
| --- | --- |
| CC(=O)[C@H]1CC[C@H]2[C@@H]3CC[C@H]4C[C@H](O)CC[C@]4(C)[C@H]3C(=O)C[C@]12C [Alfaxalone] | 102 |
| C[C@]12CC[C@H](O)C[C@@H]1CC[C@@H]1[C@@H]2CC[C@]2(C)C(=O)CC[C@@H]12 | 95.2 |
| C[C@]12CC[C@H](O)C[C@H]1CC[C@@H]1[C@@H]2C[C@@H](O)[C@]2(C)[C@@H](C3=CC(=O)OC3)CC[C@]12O [Digoxigenin] | 32 |
| C[C@]12CC[C@H](O)C[C@H]1CC[C@@H]1[C@@H]2CC[C@]2(C)[C@@H](C3=CC(=O)OC3)CC[C@]12O [Digitoxigenin] | 26.3 |
| C[C@]12CC[C@H](O)C[C@@H]1CC[C@@H]1[C@@H]2CC[C@]2(C)C(=O)CC[C@@H]12 [Epiandrosterone] | 90.1 |
| C[C@]12CC[C@@H](O)C[C@@H]1CC[C@@H]1[C@@H]2CC[C@]2(C)C(=O)CC[C@@H]12 [Androsterone] | 97.1 |
| CC(=O)O[C@H]1C[C@H](O[C@H]2[C@@H](O)C[C@H](O[C@H]3[C@@H](O)C[C@H](O[C@H]4CC[C@@]5(C)[C@H](CC[C@@H]6[C@@H]5C[C@@H](O)[C@]5(C)[C@@H](C7=CC(=O)OC7)CC[C@]65O)C4)O[C@@H]3C)O[C@@H]2C)O[C@H](C)[C@H]1O[C@@H]1O[C@H](CO)[C@@H](O)[C@H](O)[C@H]1O [Lanatoside C] | 27.8 |
| C[C@]12CC[C@@H](O)C[C@H]1CC[C@@H]1[C@@H]2CC[C@]2(C)C(=O)CC[C@@H]12 [3-alpha-Hydroxy-5-beta-androstan-17-one] | 89.8 |
| CN(C)CCN(C)CCc1ccc(Cl)c(Cl)c1 [BD 1047 dihydrobromide] | 105 |
| CN(C(=O)Cc1ccc(Cl)c(Cl)c1)[C@H](CN1CCCC1)c1ccccc1 [ICI-199,441 hydrochloride] | 111 |
| CCCN(CCC)[C@@H]1CCc2c(OC)cccc2[C@@H]1C [(+)-UH 232 maleate] | 102 |
| NC(C(=O)O)c1nn[nH]n1 (racemic) [(RS)-(Tetrazol-5-yl)glycine] | 102 |
| CC1(C)[C@@H](O)C[C@H]2[C@](C)(O)[C@@H]3CC[C@@H]4[C@@H](O)[C@@]3(C[C@@H](O)[C@@]21O)C[C@@]4(C)O [Grayanotoxin III] | 102 |
| Clc1ccc(C2=CCCC3CCC2N3)cn1 (stereo unspecified) [UB 165 fumarate] | 97.7 |
| CCC(Oc1ccc(Cl)cc1)C(=O)OC1C[C@H]2CC[C@@H](C1)N2C (stereo partly specified) [SM-21 maleate] | 106 |
| N=C(NCc1ccc(Cl)cc1)SCCCc1c[nH]cn1 [Clobenpropit dihydrobromide] | 95.4 |
| CC(N)Cc1cnc[nH]1 (stereo unspecified) | 101 |
| C=CCN1CC[C@]2(C)c3cc(O)ccc3C[C@H]1C2C (single isomer, unassigned; (+)) | 105 |
| COc1ccc(C(=O)O[C@H]2CC[C@@]3(C)[C@@H]4CC[C@H]5[C@]6(O)C[C@H](O)[C@@]7(O)[C@@H](CN8C[C@@H](C)CC[C@H]8[C@@]7(C)O)[C@]6(O)C[C@@]53O[C@]24O)cc1OC [Veratridine] | 108 |

| Compound | mean cytoplasmic OPP incorporation |
| --- | --- |
| COc1ccc2[nH]cc(C3=CCNCC3)c2c1 | 101 |
| CC(C)(Cc1c[nH]c2ccc(Cl)cc12)NCCOc1ccccc1OCC1CC1 | 55.1 |
| Cn1cc(C(=O)C(=O)N[C@H]2CN3CCC2CC3)c2ccccc21 | 99.4 |
| OC(Cc1ccncc1)C(Cl)(Cl)Cl (stereo unspecified) | 104 |
| C=C(C)CN1CC[C@@]23c4c5ccc(O)c4O[C@H]2c2[nH]c4ccccc4c2C[C@]3(O)C1C5 [SDM25N hydrochloride] | 95.8 |
| O=Cc1cn(Cc2ccc(Cl)cc2)c2ccccc12 [Oncrasin 1] | 83.4 |
| CN1C(=O)[C@]23CC4=CC=C[C@H](O)[C@H]4N2C(=O)[C@@]1(CO)SS3 [Gliotoxin] | 33.6 |
| CCC[C@@H]1CC2=CC(=O)CC[C@]2(C)[C@H]2CC[C@@]3(C)[C@@H](CC[C@@]3(O)CCC(=O)O)[C@H]12 | 96.1 |
| Oc1ccc2c3c1O[C@H]1c4c(c5ccccc5n4Cc4ccccc4)C[C@@]4(O)C(C2)N(CC2CC2)CC[C@]314 [N-Benzylnaltrindole hydrochloride] | 111 |
| Cc1nc(N)sc1CCN [Amthamine dihydrobromide] | 107 |
| C[C@@H]1O[C@@H](O[C@H]2C[C@@H](O)[C@]3(CO)[C@H]4[C@H](O)C[C@]5(C)[C@@H](C6=CC(=O)OC6)CC[C@]5(O)[C@@H]4CC[C@]3(O)C2)[C@H](O)[C@H](O)[C@H]1O [Ouabain] | 47 ± 1.8 |
| Cc1ncc(CN2CC=C(c3ccccc3)CC2)c(N)n1 | 101 |
| CC(CN)CC(=O)O (stereo unspecified) [3-Methyl-GABA] | 102 |
| CC1(C)[C@H](C(=O)O[C@H](C#N)c2cccc(Oc3ccccc3)c2)[C@@H]1C=C(Br)Br [Deltamethrin] | 101 |
| O=C1NC(=O)c2c1c1c3ccccc3n3c1c1c2c2ccccc2n1[C@H]1CC[C@@H]3O1 | 91.2 |
| O=C(O)C1=CCCN(CCOC(c2ccc(C(F)(F)F)cc2)c2ccc(C(F)(F)F)cc2)C1 [CI 966 hydrochloride] | 97.6 |
| COc1cc(N)c(Cl)cc1C(=O)NC1CN2CCC1CC2 (stereo unspecified) [Zacopride hydrochloride] | 104 |
| C[CH2][Hg][S]c1ccccc1C(=O)[O-].[Na+] [Thimerosal] | 15.5 |
| O=C(O)/C=C/CO [trans-4-Hydroxycrotonic acid] | 105 |

| Compound | mean cytoplasmic OPP incorporation |
| --- | --- |
| C[C@@H]1C[C@@H]([C@H](O)CC2CC(=O)NC(=O)C2)C(=O)[C@@H](C)C1 [Cycloheximide] | 52.1 ± 35 |
| CC[N+](CC)(CCCNC1=CC(=O)C(NCCC[N+](CC)(CC)Cc2ccccc2)=CC1=O)Cc1ccccc1 [Benzoquinonium dibromide] | 101 |
| O=C1CSC(c2ccccc2Cl)c2cc(Cl)ccc2N1 (stereo unspecified) | 101 |
| CCOC(=O)c1ncn2c1CN(C)C(=O)c1cc(N=[N+]=[N-])ccc1-2 | 91.9 |
| Cn1c2c(c3ccccc31)CCNCC2 | 97.4 |
| Fc1ccc(C(OCCN2CCN(C/C=C/c3ccccc3)CC2)c2ccc(F)cc2)cc1 | 102 |
| CCCOc1ccc2[nH]cc(C3=CCNCC3)c2n1 | 103 |
| C[C@@H]1CC[C@@]2(OC1)O[C@H]1C[C@H]3[C@@H]4CC=C5C[C@@H](O[C@@H]6O[C@H](CO)[C@@H](O[C@@H]7O[C@@H](C)[C@H](O)[C@@H](O)[C@H]7O)[C@H](O)[C@H]6O[C@@H]6O[C@@H](C)[C@H](O)[C@@H](O)[C@H]6O)CC[C@]5(C)[C@H]4CC[C@]3(C)[C@H]1[C@@H]2C [Dioscin (Collettiside III)] | 50.2 |
| CC(=O)O[C@H]1CC[C@@]2(C)C(=CC[C@@H]3[C@@H]2CC[C@]2(C)C(=O)CC[C@@H]32)C1 [Dehydroisoandosterone 3-acetate] | 83.5 |
| C=CCN1C[C@H](C)N([C@H](c2ccc(C(=O)N(CC)CC)cc2)c2cccc(O)c2)C[C@H]1C | 111 |
| O=C1/C(=C/c2ccccc2)C[C@@]2(O)[C@H]3Cc4ccc(O)c5c4[C@@]2(CCN3CC2CC2)[C@H]1O5 [BNTX maleate] | 34.8 |
| O=C1CC[C@@]2(O)[C@H]3Cc4ccc(O)c5c4[C@@]2(CCN3CC2CC2)[C@H]1O5 [Naltrexone hydrochloride dihydrate] | 108 |
| Oc1ccc2c3c1O[C@H]1c4[nH]c5c(c4C[C@@]4(O)[C@@H](C2)N(CC2CC2)CC[C@]314)C[C@@]1(O)[C@H]2Cc3ccc(O)c4c3[C@@]1(CCN2CC1CC1)[C@H]5O4 [nor-Binaltorphimine dihydrochloride] | 102 |
| NCC(CS(=O)(=O)O)c1ccc(Cl)cc1 (stereo unspecified) [Saclofen] | 104 |
| C[C@@H]1O[C@@H](O[C@@H]2C=C3CC[C@@H]4[C@H](CC[C@]5(C)[C@@H](c6ccc(=O)oc6)CC[C@]45O)[C@@]3(C)CC2)[C@H](O)[C@H](O)[C@H]1O [Proscillaridin A] | 17.5 |
| Cc1ccc2cc3c(ccc4ccccc43)c3c2c1CC3 [3-Methylcholanthrene] | 114 |
| O=C(O)CCC(CP(=O)(O)O)C(=O)O (stereo unspecified) [PMPA (NAALADase inhibitor)] | 105 |
| CCOc1cncc(/C=C/CCNC)c1 [TC 2559 difumarate] | 97.5 |
